# In the supplement of paper PMC10646978:
# ± gives the standard deviation.
# Columns and labels:
# Settings in all cases: modulator concentration 10 µM
# [1] = test system: RAW-Dual (murine macrophage reporter line); assay: NF-kB reporter (SEAP) activity fold change vs agonist alone; higher = enhanced NF-kB activity
# In short: (§1)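 Overnight stimulation with a PRR agonist followed pre-incubation for 1 hour at 37 °C with compound at 10 μM final. This was done in RAW-Dual murine macrophage reporter cells seeded at 50 000 per well in 384-well plates. NF-κB (SEAP, QUANTI-Blue absorbance at 620 nm) and IRF (Lucia luciferase, QUANTI-Luc luminescence) were read from the supernatant. Each reporter's fold change relative to the mean agonist-only control on the same plate was averaged over replicate plates.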
# [2] = test system: RAW-Dual (murine macrophage reporter line); assay: IRF reporter (Lucia luciferase) activity fold change vs agonist alone; higher = enhanced IRF activity
# In short: as §1
# [3] = test system: RAW-Dual (murine macrophage reporter line); assay: viability score (confluency relative to resting cells, overnight) (fraction); higher = more viable, active = viable (0.7 or more)
# In short: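 RAW-Dual macrophages in 384-well plates were incubated overnight with compound, final concentration 10 μM. Confluency images from IncuCyte were processed in IncuCyte software into two masks covering all imaged wells. The viability score is each well's confluency relative to resting cells, and a compound met the cutoff when both masks exceeded 70% of resting cells.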
# [4] = agonist: CpG ODN 1826 0.5 ug/mL
SMILES,"NF-kB reporter [1, 4]",NF-kB reporter ([1]; agonist: LPS 0.1 ug/mL),NF-kB reporter ([1]; agonist: MPLA […]),IRF reporter ([2]; agonist: 3'3'-cGAMP 10 ug/mL),IRF reporter ([2]; agonist: LPS 0.1 ug/mL),IRF reporter ([2]; agonist: MPLA […]),viability score [3]
CS(=O)(=O)c1cccc(C[C@H](NC(=O)c2c(Cl)cc3c(c2Cl)CCN(C(=O)c2ccc4ccoc4c2)C3)C(=O)O)c1,1.12 ± 0.17,1.22 ± 0.23,1.97 ± 1.1,1.07 ± 0.084,1.37 ± 0.41,1.31 ± 0.1,0.983 (active)
CCOC(=O)C1=C(C)NC(=Cc2ccccc2[N+](=O)[O-])C1=O,1.66 ± 0.13,0.864 ± 0.2,0.872 ± 0.13,0.275 ± 0.024,0.0881 ± 0.019,0.064 ± 0.016,0.755 (active)
O=C(C=Cc1ccccc1)c1ccc(OC2OC(CO)C(O)C(O)C2O)cc1O (stereo not given),1.18 ± 0.068,1.03 ± 0.082,0.94 ± 0.07,1.02 ± 0.039,1.32 ± 0.087,1.2 ± 0.17,0.986 (active)
O=C(Nc1ccc([N+](=O)[O-])cc1Cl)c1cccnc1,0.871 ± 0.26,0.96 ± 0.11,0.982 ± 0.16,0.958 ± 0.061,1.06 ± 0.23,1.33 ± 0.37,0.996 (active)
Brc1ccc(-c2nc(-c3ccccc3)cc(N3CCOCC3)n2)cc1,1.05 ± 0.089,1.01 ± 0.066,1.01 ± 0.039,0.961 ± 0.097,1.11 ± 0.1,1.09 ± 0.16,1 (active)
Cc1cc(OC2CN(C(=O)Cc3c[nH]c4ccccc34)C2)cc(=O)n1C1CC1,1.1 ± 0.055,1.1 ± 0.091,0.997 ± 0.11,1 ± 0.05,1.2 ± 0.076,1.23 ± 0.12,0.983 (active)
O=S(=O)(Cc1ccccc1)Nc1ccccn1,0.951 ± 0.054,1.03 ± 0.084,0.893 ± 0.067,0.961 ± 0.032,1.49 ± 0.13,1.27 ± 0.15,1 (active)
CCOC(=O)C1=C(C)OC(N)=C(C#N)C1c1cc(C)c(OC)cc1C (stereo not given),0.925 ± 0.073,1.01 ± 0.11,0.898 ± 0.056,0.66 ± 0.11,0.987 ± 0.089,0.935 ± 0.17,1 (active)
COc1ccc(Nc2nc(Nc3ccc(F)cc3)nc(N3CCOCC3)n2)cc1OC,0.409 ± 0.059,1.61 ± 0.14,2.96 ± 0.16,0.413 ± 0.036,1.36 ± 0.17,2.15 ± 0.54,0.905 (active)
CC(C)(C)SCC(O)Cn1c2ccc(Br)cc2c2cc(Br)ccc21 (stereo not given),0.767 ± 0.06,0.846 ± 0.1,0.91 ± 0.098,0.844 ± 0.039,1.31 ± 0.079,1.4 ± 0.12,0.999 (active)
CN1CC[C@H](c2c(O)cc(O)c3c(=O)cc(-c4ccccc4Cl)oc23)[C@H](O)C1,0.118 ± 0.009,0.0512 ± 0.004,0.104 ± 0.01,0.0122 ± 0.0028,0.0166 ± 0.001,0.0196 ± 0.0027,0.0463 (inactive)
CN1CCN(C2=Nc3ccccc3Oc3ccc(Cl)cc32)CC1 [Prestw-132],1.08 ± 0.22,0.804 ± 0.09,0.812 ± 0.079,0.944 ± 0.054,1.08 ± 0.18,0.961 ± 0.18,1.03 (active)
COc1cc2nccc(Oc3ccc(NC(=O)Nc4cc(C)on4)c(Cl)c3)c2cc1OC,0.178 ± 0.022,0.66 ± 0.062,0.639 ± 0.057,0.626 ± 0.028,0.938 ± 0.066,1.02 ± 0.1,1 (active)
CNCC[C@H](Oc1cccc2ccccc12)c1cccs1.Cl,0.377 ± 0.037,0.925 ± 0.1,1.29 ± 0.069,1.41 ± 0.1,1.16 ± 0.18,1.24 ± 0.31,0.323 (inactive)
Cc1ccc(O)c(C2=NOC(O)(C(F)(F)F)C2)c1 (stereo not given),1.05 ± 0.065,0.955 ± 0.074,0.919 ± 0.054,0.975 ± 0.037,1.43 ± 0.24,1.04 ± 0.093,0.339 (inactive)
CN(C)C/C=C/C(=O)Nc1cc2c(Nc3ccc(F)c(Cl)c3)ncnc2cc1O[C@H]1CCOC1,0.0842 ± 0.0066,0.28 ± 0.053,0.266 ± 0.033,0.0559 ± 0.0049,0.0747 ± 0.015,0.0463 ± 0.0039,0.56 (inactive)
CCn1nc(C)c(S(=O)(=O)N2CC3CC2CS3)c1C (stereo not given),0.892 ± 0.039,0.936 ± 0.075,0.959 ± 0.051,1.04 ± 0.055,1.17 ± 0.23,1.29 ± 0.41,0.988 (active)
O=C(O)CCc1nc(-c2ccccc2)c(-c2ccccc2)o1,1.05 ± 0.079,0.998 ± 0.066,1.03 ± 0.023,0.931 ± 0.055,0.976 ± 0.12,1.03 ± 0.15,0.991 (active)
COc1ccccc1OCCNCC(O)COc1cccc2[nH]c3ccccc3c12 (stereo not given),0.0926 ± 0.0072,0.894 ± 0.057,0.892 ± 0.084,1.26 ± 0.086,1.53 ± 0.11,1.53 ± 0.16,0.957 (active)
O=C1c2ccccc2C(=O)C1c1ccccn1,0.912 ± 0.069,1.08 ± 0.087,0.993 ± 0.021,0.897 ± 0.055,0.976 ± 0.075,0.95 ± 0.091,0.987 (active)
COc1ccc(C2(C#N)CCC(C(=O)O)CC2)cc1OC1CCCC1 (stereo not given),1.37 ± 0.11,1.16 ± 0.085,1.37 ± 0.16,1.05 ± 0.048,1.25 ± 0.083,1.38 ± 0.12,1.02 (active)
CCN(CC)C(=S)SSC(=S)N(CC)CC,1.2 ± 0.097,0.633 ± 0.041,2.07 ± 0.22,2.71 ± 0.29,0.201 ± 0.025,0.114 ± 0.018,0.461 (inactive)
NS(=O)(=O)c1ccc2c(c1)CCCC2,0.512 ± 0.11,0.806 ± 0.22,0.661 ± 0.15,0.932 ± 0.057,0.925 ± 0.073,0.957 ± 0.3,0.863 (active)
Brc1ccc(CN2C3=NCCCN3c3ccccc32)cc1.Cl,0.263 ± 0.023,0.826 ± 0.054,1.34 ± 0.092,0.735 ± 0.089,0.984 ± 0.049,0.905 ± 0.11,0.96 (active)
CC(C)Sc1ccc(CC(=O)NC2CCN(c3cc4c(nn3)CCCC4)CC2)cc1,0.556 ± 0.041,1.19 ± 0.11,1.02 ± 0.076,0.847 ± 0.04,1.26 ± 0.27,1.51 ± 0.47,0.973 (active)
Cc1nnsc1C(=O)Nc1ccccc1C(F)(F)F,1.1 ± 0.084,0.954 ± 0.077,1 ± 0.048,0.969 ± 0.039,0.993 ± 0.11,0.929 ± 0.15,1 (active)
CCOC(=O)c1cnn(CCOc2ccccc2)c1N,1.05 ± 0.081,0.851 ± 0.079,1.02 ± 0.11,0.975 ± 0.052,1.22 ± 0.13,1.31 ± 0.2,1 (active)
COc1ccccc1N1CCN(c2ncnc3c2cnn3-c2cc(C)cc(C)c2)CC1,1.2 ± 0.067,1.16 ± 0.1,1.19 ± 0.042,1.01 ± 0.049,1.05 ± 0.098,1.08 ± 0.16,0.997 (active)
COC(CNC(=O)c1cccc(Cl)c1)c1ccccc1C (stereo not given),0.774 ± 0.038,0.876 ± 0.092,0.958 ± 0.075,0.965 ± 0.059,1.22 ± 0.23,1.37 ± 0.34,0.999 (active)
CCc1ccc2ncc(C#N)c(Nc3cc(OC)c(OC)c(OC)c3)c2c1.Cl,1.37 ± 0.071,1.24 ± 0.17,0.931 ± 0.066,0.712 ± 0.038,0.607 ± 0.078,0.725 ± 0.17,0.903 (active)
